± gives the standard deviation of the averaged measurements. In all, about 33,000 sequences were measured (“E-score (rank enrichment, -0.5 to 0.5)”: median about -0.0028, highest 2% from about 0.23 on). The list comes from a sample in which the highest values are over-represented; it also holds similar and randomly drawn sequences.
The sequences below were run on 2Sb-muMax20 (muMax20 with two 1,3-bis(methyl)benzene Cys staples, A13C/A17C and Q88C/A92C, C-terminal Lys) (assay: PBM 8-mer E-score (E-score (rank enrichment, -0.5 to 0.5)); higher = stronger preferential binding).
Protocol: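 Protein binding microarray (universal PBM chip covering all 10-mers in fixed probe flanks) with chemically synthesized human Max(13-93) bHLH-LZ analogs (not full-length Max) bearing noncanonical residues (hArg, Tha, Aib, Nle at 65) and aromatic Cys staples. Read-out per 8-mer (and its reverse complement): E-score (rank-based enrichment, -0.5 to 0.5) and Z-score of median probe intensity.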

Sequence	PBM 8-mer E-score
AGAAATAG	0.232 ± 0.034
ATAACTTG	0.253 ± 0.032
GTTGTCCA	0.00715 ± 0.051
CCAAATGG	-0.0949 ± 0.091
CGGACTAG	-0.0898 ± 0.0032
ACATATGC	0.0308 ± 0.041
ACACAGAG	-0.0541 ± 0.0044
GTAATTGA	0.0929 ± 0.019
ACTTGCGA	0.141 ± 0.053
AATCACGC	0.125 ± 0.047
ATTACGAG	0.164 ± 0.013
CCCACGCC	-0.189 ± 0.095
GGCATGCA	-0.0517 ± 0.02
AAACGTGT	0.0274 ± 0.017
ATTACCCC	0.226 ± 0.0063
CATATGGG	0.252 ± 0.056
CTCGGCGA	-0.0762 ± 0.055
ATTGTCGA	0.0736 ± 0.034
GTCCCCGA	0.0628 ± 0.032
CTCCCCCA	-0.142 ± 0.09
TACACATA	0.268 ± 0.019
AAACATAA	0.28 ± 0.013
CGTCTGAG	-0.115 ± 0.054
AATACGAT	0.0313 ± 0.056
AACACAAA	0.25 ± 0.03

Sequence	PBM 8-mer E-score
CTGACTTA	0.107 ± 0.048
CAAATATA	0.151 ± 0.0063
AAAAAAAG	0.126 ± 0.056
CCGATAGG	-0.0782 ± 0.013
CCTATGAG	-0.157 ± 0.032
CCGTATGC	-0.07 ± 0.043
AATATATA	0.162 ± 0.015
CAATCTAA	0.0541 ± 0.078
AAGGGTCT	0.00286 ± 0.1
CGATCAGA	-0.199 ± 0.015
TGTAGAAA	0.236 ± 0.0088
AATTAATT	0.167 ± 0.077
GCCACTCC	-0.166 ± 0.023
GACAGAAA	0.111 ± 0.013
CAGGGGCA	0.0503 ± 0.027
CCCCTTCC	-0.0525 ± 0.1
AGTAAGTA	0.126 ± 0.027
AGTCTGAC	-0.0779 ± 0.015
ACCAAAGT	-0.131 ± 0.004
GATGGACC	-0.139 ± 0.026
GCGGCGAC	-0.148 ± 0.0016
GAAAGCAA	0.0699 ± 0.014
AGGAGGGC	-0.0974 ± 0.038
TTAACTAA	0.241 ± 0.014
ATTAGGTG	0.199 ± 0.0049

Sequence	PBM 8-mer E-score
GCCCGCCA	0.0111 ± 0.022
AATTTGAT	-0.0177 ± 0.068
ACAATACT	0.098 ± 0.011
TAAACTAA	0.233 ± 0.028
CGTATACG	0.341 ± 0.027
AAATAGAC	0.235 ± 0.0036
AGTAAGTG	0.2306 ± 0.0021
AACGTGGT	0.224 ± 0.05
AGACTGCC	-0.138 ± 0.008
ATGTGTAC	0.107 ± 0.014
ACAACACC	0.257 ± 0.014
GCCCCGCC	0.233 ± 0.12
ACCCATAG	0.0412 ± 0.039
CTAACAAA	0.144 ± 0.04
CTGAGTCA	-0.163 ± 0.1
CATTAGTA	0.0235 ± 0.027
CCACGTTC	0.0604 ± 0.011
GCCCACAC	0.0967 ± 0.059
GCATGTTA	0.165 ± 0.072
GTTTCTGA	0.0103 ± 0.029
AGCGCAAC	-0.0193 ± 0.035
AATACGCA	0.251 ± 0.0039
GATCAACA	-0.139 ± 0.023
ATTAGTTA	0.233 ± 0.039
AAGATCTT	0.257 ± 0.052

Sequence	PBM 8-mer E-score
TGGGGTAA	0.266 ± 0.033
CAGAGCAG	-0.155 ± 0.026
ATGTCTGC	-0.0456 ± 0.036
AAAATCAC	0.28 ± 0.019
GGTTTAAC	-0.0252 ± 0.0077
ACGTTTAG	0.0678 ± 0.079
GCCTAACA	0.0954 ± 0.1
TGACACAA	0.239 ± 0.0028
ATATGATG	0.141 ± 0.0096
AATTGGCT	0.131 ± 0.011
CCTTCACA	0.298 ± 0.014
TAGTAGAA	-0.0551 ± 0.015
GCAGAAAA	0.0213 ± 0.046
CCCACTAA	0.177 ± 0.014
CTACGCGC	-0.0145 ± 0.047
ACACCTCA	0.0903 ± 0.038
ATTAATGG	0.0434 ± 0.0092
CAACCCAA	-0.0401 ± 0.029
ATTGTTGC	0.00699 ± 0.061
GGAATGCA	0.038 ± 0.021
CCCGGCCG	-0.233 ± 0.084
AAAGGAGA	0.102 ± 0.13
GTTGATGA	0.108 ± 0.0079
AACGTGGC	0.192 ± 0.021
TATAGATA	0.213 ± 0.042

Sequence	PBM 8-mer E-score
CTAAAGTA	-0.0474 ± 0.011
AATTTAAA	0.0161 ± 0.022
ATCCCCTC	0.2637 ± 0.0019
ATAATCAT	0.241 ± 0.044
CCTATAGG	0.0292 ± 0.035
ATTACAGC	0.0657 ± 0.05
AATTAGCC	-0.107 ± 0.095
ATGATTAA	-0.061 ± 0.032
AACTGAGG	-0.066 ± 0.0013
CTTAATAA	-0.0695 ± 0.0064
ATAACGTG	0.277 ± 0.022
CTCCGTCC	-0.114 ± 0.018
AGGCCCGG	-0.321 ± 0.063
CTTAGCTA	-0.0391 ± 0.023
ACATAGTA	0.141 ± 0.013
AAAGCATG	0.181 ± 0.039
AGCTAAAA	-0.0318 ± 0.011
AATCCCGT	-0.000655 ± 0.018
GTATGAGA	0.0453 ± 0.12
CATACTCG	0.0129 ± 0.075
TATCAAGA	0.188 ± 0.043
ATTGTAGC	-0.106 ± 0.0083
GTACCCCA	0.195 ± 0.023
AACAGTTC	0.0164 ± 0.036
ACGTACGT	0.0796 ± 0.0024

Sequence	PBM 8-mer E-score
CAAGCGCA	0.27 ± 0.03
ATTGTACA	0.241 ± 0.042
TACATGCA	0.181 ± 0.0009
AAGGAATC	-0.0571 ± 0.08
ACGTGTGG	0.151 ± 0.034
ACGTATGA	0.127 ± 0.02
ATTTAGCG	0.0611 ± 0.079
AAAGTACT	0.136 ± 0.092
CGTTGCTA	0.237 ± 0.019
CGTCTAGA	-0.162 ± 0.029
ATGCGTAG	0.151 ± 0.017
CGCCTTCC	-0.134 ± 0.085
CATGGGGA	0.172 ± 0.05
AAAGCAAT	0.268 ± 0.011
TGAGACAA	0.109 ± 0.058
ATCGTAAG	0.0321 ± 0.021
AATAAAAT	0.0858 ± 0.023
AAATCGAC	0.0123 ± 0.035
AACTTGGA	0.0353 ± 0.027
GGGAAGGA	0.0711 ± 0.073
CCACCCCA	0.275 ± 0.1
AGACAATA	0.242 ± 0.082
AGTTGGGG	0.235 ± 0.015
GGCCCCAA	0.134 ± 0.045
CCCCATAA	0.3007 ± 0.003

Sequence	PBM 8-mer E-score
ACAGTGAG	-0.03 ± 0.013
CACCTGCG	-0.168 ± 0.017
GAAGGTAA	0.0664 ± 0.084
CTTCATAC	0.0955 ± 0.029
ATGCATAC	0.253 ± 0.0083
CAATAACA	0.232 ± 0.0098
TGCCCGAA	-0.0214 ± 0.05
AACACAAG	0.141 ± 0.016
CCATGTTA	0.111 ± 0.079
ACCCCTAT	0.252 ± 0.081
CTCCCGCA	0.0448 ± 0.016
AATTGGGA	0.218 ± 0.012
AAGCCAAA	-0.0671 ± 0.036
ATATCCCG	0.0587 ± 0.04
TGTGCACA	-0.0483 ± 0.071
CATTGGGC	-0.173 ± 0.044
CGTCGCGC	-0.0442 ± 0.0083
ACAGCAAG	0.24 ± 0.03
ACCAGGCC	-0.168 ± 0.022
ACAACCAC	0.076 ± 0.093
AGCACGTA	0.128 ± 0.038
ACACCGGG	-0.119 ± 0.096
ATGCAATA	0.269 ± 0.021
GATCGAGA	-0.0884 ± 0.04
GCCACCCC	0.0125 ± 0.1

Sequence	PBM 8-mer E-score
CATCCCGG	-0.179 ± 0.11
CATGCCCG	0.114 ± 0.033
CCCTGAGC	0.0168 ± 0.058
CACGTGAG	0.186 ± 0.016
AGACGTGC	-0.124 ± 0.021
ACATGGGG	0.267 ± 0.045
ATCCAAGG	-0.161 ± 0.034
ATACAAAC	0.182 ± 0.056
CACACTGA	-0.0965 ± 0.055
GCTCTGCA	-0.0815 ± 0.037
ACTGCATG	0.0264 ± 0.067
AGTCCTCA	-0.113 ± 0.048
ACATGTGC	0.167 ± 0.0089
CGGCGTGA	-0.113 ± 0.017
ACGTTATC	0.0764 ± 0.057
CCCTCCCA	0.325 ± 0.076
AAAATCCA	0.232 ± 0.0091
AATATCCA	0.0444 ± 0.082
AATATGAC	0.166 ± 0.012
AAAGGGGA	0.101 ± 0.002
CTCTAGTA	0.103 ± 0.0078
AACAAACC	0.0286 ± 0.068
ACGTAGGC	-0.161 ± 0.069
AATAAAAG	0.241 ± 0.065
ATAATTTA	0.235 ± 0.015

Sequence	PBM 8-mer E-score
AGCCCCAA	0.2458 ± 0.001
CGACGTGA	0.0209 ± 0.0095
GCATACAA	0.119 ± 0.0048
AATAAATG	0.226 ± 0.0099
GGGCCGGA	-0.178 ± 0.071
ATACACAG	0.0629 ± 0.073
CAAAAACA	0.00439 ± 0.066
CTAGGGTA	-0.0583 ± 0.021
ATATGGAA	0.0497 ± 0.036
ATCACGTC	0.0586 ± 0.042
ATATCCGC	-0.0334 ± 0.094
AAGCTTCT	0.104 ± 0.092
GCCACCCA	-0.0786 ± 0.049
GCTGTCGA	-0.165 ± 0.0033
CTAAGGTC	0.0156 ± 0.022
ACGCGGTC	-0.0575 ± 0.016
AGTTGTAG	0.0711 ± 0.018
AGGCACAG	-0.103 ± 0.026
CACGTGGC	0.317 ± 0.015
